Measurements from PubChem BioAssay AID485346 (Sanford-Burnham Center for Chemical Genomics, 2010).
Among all 330,000 compounds or so, about 10,000 (3%) were called active. The sample holds actives, similar compounds and a random draw of the others, so the mix is not that of the screen.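 The calls were made as follows: active = inhibition of at least 50% at 8 µM in the primary screen; inactive = the rest.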

What follows are compounds tested against Protein Mdm4 (Homo sapiens) + E3 ubiquitin-protein ligase Mdm2 (Homo sapiens) (UniProt O15151+Q00987) (assay: disruptors of Mdm2/MdmX RING complex – cell-based, luminescence, split luciferase, SaOS-2, uHTS, primary screen (AID 485346)). Details: SaOS-2 split-luciferase Mdm2/MdmX complementation, at 8 µM, active compounds read high.
Chain of Protein Mdm4 (Homo sapiens) + E3 ubiquitin-protein ligase Mdm2 (Homo sapiens) (O15151 whole entry, looked up): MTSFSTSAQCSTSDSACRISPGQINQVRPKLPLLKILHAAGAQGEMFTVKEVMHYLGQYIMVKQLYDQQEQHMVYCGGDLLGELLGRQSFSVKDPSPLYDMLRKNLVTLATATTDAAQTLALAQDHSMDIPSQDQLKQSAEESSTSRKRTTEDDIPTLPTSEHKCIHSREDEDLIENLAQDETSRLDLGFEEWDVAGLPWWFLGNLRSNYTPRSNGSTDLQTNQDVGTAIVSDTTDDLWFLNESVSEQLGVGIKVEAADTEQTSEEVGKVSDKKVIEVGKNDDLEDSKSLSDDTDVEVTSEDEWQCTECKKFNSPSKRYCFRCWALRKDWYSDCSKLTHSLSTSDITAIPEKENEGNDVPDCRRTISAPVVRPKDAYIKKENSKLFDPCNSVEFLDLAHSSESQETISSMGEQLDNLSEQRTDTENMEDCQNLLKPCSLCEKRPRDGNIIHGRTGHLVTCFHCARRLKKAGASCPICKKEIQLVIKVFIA
Chain of Protein Mdm4 (Homo sapiens) + E3 ubiquitin-protein ligase Mdm2 (Homo sapiens) (Q00987 whole entry, looked up): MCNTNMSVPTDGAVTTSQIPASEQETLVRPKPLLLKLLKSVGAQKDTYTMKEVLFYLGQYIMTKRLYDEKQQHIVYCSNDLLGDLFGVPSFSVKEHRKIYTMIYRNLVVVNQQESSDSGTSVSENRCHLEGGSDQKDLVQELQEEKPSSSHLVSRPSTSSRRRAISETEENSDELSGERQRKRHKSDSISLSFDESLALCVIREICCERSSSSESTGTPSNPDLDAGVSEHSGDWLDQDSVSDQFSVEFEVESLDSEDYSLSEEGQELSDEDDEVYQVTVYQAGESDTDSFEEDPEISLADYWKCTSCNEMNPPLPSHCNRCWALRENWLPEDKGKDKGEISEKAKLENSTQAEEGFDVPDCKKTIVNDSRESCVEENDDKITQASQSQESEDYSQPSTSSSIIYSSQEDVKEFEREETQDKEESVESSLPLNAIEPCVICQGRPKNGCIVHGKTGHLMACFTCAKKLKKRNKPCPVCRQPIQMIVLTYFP

inhibition, active:
Cc1ccc(C(=O)N/C(=C/c2ccc(-c3cccc([N+](=O)[O-])c3)o2)C(=O)NCCCN(C)C)cc1 78.3%
CC1=CC(C)(C)Nc2ccc(OC(=O)CN3C(=O)C4CCCCC4C3=O)cc21 (stereo not given) 54%
COc1cc2[nH]c(=S)n(Cc3ccc(F)cc3)c(=O)c2cc1OC 81.3%
CCOC(=O)Nc1ccc2c(c1)N(C(=O)CCCl)c1ccccc1[S@]2=O 84.3%
CCN1CCN(c2nc(Nc3cc(OC)ccc3OC)nc(Nc3cc(OC)ccc3OC)n2)CC1 56.2%
CCCC(O)(CCC)C(=O)NN(C(=O)CCl)c1cccc(C)c1 94%
CCC1CCCCN1CCCNC(=O)c1cc2c(Cl)nc3ccccc3c2s1 (stereo not given) 58.7%
COc1cc(/C=C2\Oc3ccc(C#Cc4ccc(O)cc4)cc3C2=O)cc(OC)c1 62.4%
CN(NC(=O)c1ccccc1F)c1nc(C(F)(F)F)nc2ccccc12 60.3%
Cc1cc(Nc2cc(N3CCN(C)CC3)nc(Sc3ccc(NC(=O)C4CC4)cc3)n2)n[nH]1 88.2%
Cc1nnc(N/N=C/c2ccccn2)[nH]c1=O 78.6%
Nc1cccc(-c2cc(-c3ccccc3)nc(-c3cccc(N)c3)n2)c1 65%
CC(C)Cc1nc(Nc2ccc(S(=O)(=O)N3CCCC3)cc2)c2nnn(Cc3ccccc3)c2n1 68.6%
CC1CCCCC1NC(=O)/C(C#N)=C/C=C/c1ccccc1[N+](=O)[O-] (stereo not given) 99.6%
CCNC(=O)c1c(O)c2cccc3c2n(c1=O)CC3 80.5%
O=C(Nc1cccc(-c2cccc(Cl)c2)c1)C1CCN(C2CCC2)CC1 63%
CCc1nn(-c2cc(Oc3cccc4ccccc34)nc(-c3ccccc3)n2)c(N)c1C#N 86.8%
FC(F)(F)c1ccc(CN2C[C@@H]3C(c4ccccc4)C4(c5ccccc5)CC3(C4)[C@H]2c2ccccc2)cc1 (stereo not given in full) 93.9%
Cc1ccc(Nc2cc(=O)n(C3CCCCC3)c(=O)[nH]2)cc1C 54.2%

inhibition, inactive:
CC1=C(C(N)=O)C(c2ccc(Br)cc2)n2ncnc2N1 (stereo not given) 5.41%
Cc1cc(Nc2cccc(C)c2C)n2ncnc2n1 -28.4%
O=C1C(=O)N(CC2COc3ccccc3O2)c2ccccc21 (stereo not given) 26.1%
Cc1nn(C)c(Cl)c1CN1CCC(n2nccc2NC(=O)C2CCCC2)CC1 12.6%
O=C(NCc1cccs1)c1ccc2c(c1)ncn2C1CCCC1 -11.4%
CCCCNC(=O)CSc1nc2n[nH]c(C)c2c(=N)n1-c1cccc(Cl)c1C -6.85%
CCCOc1cccc(C(=O)Nc2nnn(CCC)n2)c1 -17.9%
COc1cc(OC)cc(C(=O)OCC(=O)Nc2sccc2C(N)=O)c1 -6.16%
O=C(Cn1cnc2c(nnn2Cc2ccc(F)cc2)c1=O)NCc1ccc2c(c1)OCO2 7.94%
COC1=CCC2([N+](=O)[O-])CN(CC(=O)O)CC1([N+](=O)[O-])C2 (stereo not given) 4.95%
CC(=O)Nc1ccc(S(=O)(=O)NCC(=O)OCc2cc(=O)oc3ccc4ccccc4c23)cc1 -8.78%
COc1ccc(-c2nnc(SC(C)C(=O)NC3CC3)o2)cc1 (stereo not given) 19.9%
COc1ccc(/C=C/c2noc(-c3ccccc3OC(C)=O)n2)cc1 -61.9%
CC(C)Sc1nnc([C@H](Cc2ccccc2)NC(=O)OC(C)(C)C)o1 2.05%
CCCC[C@@H]1CN=C(N)N1CCc1cccc(F)c1 -13.6%
CC(C)(C)OC(=O)C1=C(CO)CS[C@@H]2[C@H](NC(=O)Cc3ccccc3)C(=O)N12 1.66%
NC(=S)N/N=C/c1coc2cc(Cl)ccc2c1=O -1.23%
CCOC(=O)N1CCN(CCC(=O)Nc2cc(OC)ccc2OC)CC1 -21.2%
COc1cccc(CNn2cn[nH]c2=S)c1OCc1ccccc1 24.6%
COC(=O)Cn1c(=NC(=O)c2cc(OC)c(OC)c(OC)c2)sc2cc(OC)ccc21 34.7%
Oc1ccccc1CN1CCN(C(c2ccccc2)c2ccccc2)CC1 19.1%
O=C(COC(=O)c1ccccc1Cl)NC1CCCCCCC1 4.18%
O=C(Nc1cc(S(=O)(=O)Nc2ccc(Cl)cc2)ccc1O)c1ccc(F)cc1F 6.95%
CN(C)CCCNC(=O)/C=C/c1ccc(OCc2c(F)cccc2Cl)cc1 41.4%
Cc1cccc(N2C(=O)N3[C@H](c4ccc(F)cc4)[C@@H]4C(=O)N(C5CCCCC5)C(=O)[C@@H]4[C@]3(Cc3ccccc3)C2=O)c1 18.2%
CC1Cc2ccccc2N1S(=O)(=O)c1cccc(C(=O)OCC(=O)N2CCOCC2)c1 (stereo not given) 9.37%
COc1ccc(CCNc2ncnc3nc[nH]c23)cc1OC 18.1%
COc1ccc(Nc2ccc([N+](=O)[O-])cn2)cn1 8.39%
Cc1cc(C(=O)NNC(=O)c2ccccc2O)c(C)o1 30%
O=C(COC(=O)/C(=C/c1cccs1)c1cccs1)NCc1ccccc1Cl -28%
CC1CCN(C(=O)/C(=C\c2ccccc2F)NC(=O)c2ccccc2)CC1 8.33%
CCC(CO)Oc1cc(NCc2ccccc2)c2ncn(C3CCCC3)c2c1 (stereo not given) 7.28%
C=CCn1c(C23CC4CC(CC(C4)C2)C3)n[nH]c1=S 9.22%
OCC[C@H]1C[C@H](O)[C@@H](O)[C@]2(Cc3ccccc3CO2)O1 -20.7%
COC(=O)c1ccc(/C=N/OCC(=O)Nc2cc(F)ccc2F)cc1 -13.4%
C=CCNC(=S)NNc1ncnc2sc3c(c12)CC(C)(C)OC3 10.5%
COc1cc2c(cc1OC)CN(C(=O)c1cc(=O)c3ccccc3o1)CC2 49.8%
COCc1cc(C)nc(Nc2cc(C)ccc2C)c1C#N 17.9%
COc1ccc(-c2nn(C)c(=O)c3ccccc23)cc1CNC(=O)C1CCCCC1 13%
CCOC(=O)Cn1c(-c2cccnc2Cl)nc2ccccc21 -0.413%
Cc1nc2c(C(=O)NCc3cccs3)cnn2c(C)c1Cc1ccc(F)cc1 5.96%
COc1nc(N=C(N)N)nc2c(C)cccc12 22.9%
Cn1nc(-c2ccccc2)c(CO)c1Sc1ccccc1 8.85%
Cc1cccc(C(=O)OC(C)CN2CCN(C)CC2)c1 (stereo not given) 15.4%
CCOc1ccccc1C1CC(c2cccc(NS(C)(=O)=O)c2)=NN1C(=O)c1ccccc1 (stereo not given) 8.21%
CCN(CC(=O)NCc1ccc(F)cc1)S(=O)(=O)c1ccc(Cl)s1 -3.24%
CC(C)(C)C1CCC(C(=O)Nc2cccnc2)CC1 (stereo not given) 19%
Nc1cccc2c1C(=O)N(Cc1nnc(-c3ccccc3Br)o1)C2=O 2.07%
CCn1cc(C(=O)N[C@@H](C)C(=O)NCCO)c(=O)c2cc3c(cc21)OCO3 -4.24%
C=CCn1c(SCC(=O)NCC2CCCO2)nc2sc(C)c(C)c2c1=O (stereo not given) 2.91%
CCCCN(CC(=O)Nc1cccc(S(=O)(=O)N2CCCC2)c1)Cc1nc2ccccc2c(=O)[nH]1 15.4%
COc1ccc(NC(=O)c2ccco2)cc1NC(=O)c1ccc(C#N)cc1F 5.85%
CCN(c1ccccc1)S(=O)(=O)c1ccc(C(=O)Nc2nccs2)cc1 -12.4%
COC(=O)Nc1ncc(CN2C(=O)c3ccccc3C2=O)s1 12.4%
CC1Cc2ccccc2N1S(=O)(=O)c1cccc(C(=O)NCC(c2ccco2)N2CCCC2)c1 (stereo not given) 6.48%
Cn1c(CC(=O)NNC(=O)c2ccccc2F)nc2ccccc21 8.1%
COc1ccc(-c2c(C)cc3oc(=O)cc(-c4ccccc4)c3c2C)cc1C=O 27.5%
COc1cccc(/C=C(/CC(=O)Nc2ccc(N3CCOCC3)cc2)c2nc3ccccc3s2)c1 18.2%
N#C/C(=C\c1ccccc1)c1n[nH]c(Cn2cncn2)n1 -1.38%
CCN(C(=O)CN1C(=O)/C(=C/c2ccc(F)cc2)SC1=S)C1CCS(=O)(=O)C1 (stereo not given) -3.51%
COC(=O)c1sccc1NC(=O)COc1ccc(Cl)cc1 -7.02%
Cc1ccc(NC(=O)c2cc3ccccc3o2)cc1 -218%
Cc1cc(C)cc(OCC(=O)Nc2cc(NC(=O)COc3cc(C)cc(C)c3)cc(C(=O)O)c2)c1 5.1%
Cc1[nH]c(C)c(S(=O)(=O)N2CCC(C)CC2)c1C(=O)N1CCCC1 -8.55%
O=C(NN=C1CCC(=NNC(=O)c2cccnc2)CC1)c1cccnc1 -0.152%
CCCNC(=O)OC[C@H]1O[C@H](CCO/N=C/[C@@H](NS(=O)(=O)c2ccc(C)cc2)[C@H](C)/C=C/CC(=O)OC)C=C[C@@H]1Oc1ccc(OC)cc1 20.8%
Cc1cccc(NC(=O)N2CCCCCC2)c1C 23.2%
CC1=CC(=C(C#N)c2nc3ccccc3s2)C=C(C)N1c1ccc(F)cc1F 12.5%
CC1CC(C)CN(S(=O)(=O)c2cccc(C(=O)N3C(=O)c4cccc(N)c4C3=O)c2)C1 (stereo not given) 19.4%
COC(=O)c1ccc(Sc2ccc(F)cc2)c(N)c1 -11%
Cc1cnc(C(=O)N2CCCC(N3CCN(c4ccccc4F)CC3)C2)cn1 (stereo not given) 1.8%
